HT1080NT lethal: kills 2HG-producing HT-1080-NT fibrosarcoma cells. HT-1080-NT fibrosarcoma viability, CellTiter-Glo ATP luminescence, 48 h. Potency, µM (highest dose often 46.1 µM), without a hit: at the top dose activity, negative = less viability, most hits filed as cytotoxic. 360,000 compounds, 1.6% hits;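 further: NT is the 2HG producing partner of a matched IDH1 knockdown line; 0% = DMSO-treated cells and -100% = media-only wells without cells; nearly all actives have a fitted effect of over 55% in size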
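A 48-hour cytotoxicity screen used HT-1080-NT cells plated 2 hours before compound delivery. ATP-based CellTiter-Glo luminescence measured viability, normalized to DMSO and no-cell controls.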
S2 tox: reduces viability in counter-screen for ATXN expression inhibitors. S2 cells (HEK-293 line with an ATXN2-luciferase reporter) viability, CellTiter-Fluor protease fluorescence, 24 h. Potency, µM (titrated, usually from 56.7 µM), actives largely listed as cytotoxic. 400,000 compounds, 0.49% hits. AID 651635; further: nearly all actives have a fitted effect of over 40% in size
ATXN2 expr inh: inhibitors of ATXN2 expression | HEK-293 ATXN2-luciferase reporter, luminescence, 24 h | Potency, µM (titrated, usually from 57 µM), without a hit: at the highest dose activity change, negative = inhibition, most hits filed as inhibitors | 360,000 compounds, 0.72% hits; further: on the % scale 0 is the no-effect control and ±100 the full control effect; nearly all actives have a fitted effect of over 55% in size
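ATXN2-luciferase reporter cells (luciferase flanked by upstream and downstream ATXN2 gene portions) were treated 24 h at 37 °C with compounds at up to 57 uM. SteadyGlo luminescence gave expression; GF-AFC fluorescence gave viability.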
KB-3-1 tox: kills parental KB-3-1 adenocarcinoma cells; AID 1347075; Potency, µM (top dose mostly 46.1 µM), actives largely listed as cytotoxic; 400,000 compounds, 1.4% hits; KB-3-1 viability, CellTiter-Glo ATP luminescence, 72 h; further: on the % scale 0 is the no-effect control and ±100 the full control effect; nearly all actives have a fitted effect of over 60% in size
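Cytotoxicity measured as CellTiter-Glo luminescence after 72 h at 37 C. Compound titrations were pinned onto drug-naive KB-3-1 parental adenocarcinoma cells grown in DMEM with 10% FBS, and normalized data fitted to concentration-response curves.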
HT1080 IDH1KD tx: kills HT-1080 cells with IDH1 knockdown; HT-1080 IDH1 knockdown viability, ATP luminescence, 48 h; 360,000 compounds, 2% hits; AID 686971; Potency, µM (top dose mostly 46.1 µM), for the others: at the highest dose activity, negative = toxicity, most hits filed as cytotoxic;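 further: 0% = DMSO wells and -100% = cell-free medium wells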
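Luminescent ATP read-out (CellTiter-Glo, 10 min at room temperature) after 48 h compound exposure at 37 °C gave viability of IDH1-knockdown HT-1080 cells. Activity was normalised to DMSO and cell-free wells, then fitted as concentration-response curves.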
KB-V1 cytotox: kills drug-selected multidrug resistant KB-V1 cells | KB-V1 MDR cells viability, CellTiter-Glo, 72 h | Potency, µM (doses to about 46.1 µM), usual class: cytotoxic | 400,000 compounds, 3.4% hits; further: on the % scale 0 is the no-effect control and ±100 the full control effect; nearly all actives have a fitted effect of over 60% in size
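KB-V1, DMEM (no phenol red) + 10% FBS; cpd pin-transferred, titration series; 72 h, 37 degrees C; CellTiter-Glo, luminescence. Data normalized, curve-fit.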
* hit, by the source's call; i = inactive; ? = inconclusive; / = not tested or not shown; [ ] = dose if it differs, or a comment. Most compounds without a hit are left out; they make up all but 6.2% or so of the library. The call rests on the fitted dose curve; in most records, active means well fitted curve in the direction sought with a large enough effect; inconclusive means small, poorly fitted or top-dose-only effect, or another doubt; inactive means no such curve, though single readings can be large; an effect the other way counts as inactive or inconclusive. Potency means the concentration at half of the fitted maximal effect.

SMILES | HT1080NT lethal | S2 tox | ATXN2 expr inh | KB-3-1 tox | HT1080 IDH1KD tx | KB-V1 cytotox
N#Cc1ccc(-c2ccc(OCC(=O)NCCc3ccccc3)cc2)cc1 | 3% | i | -6% | i | 1% | 5.2µM*
Cc1cc(C)c(S(=O)(=O)c2ccccc2)c(Cl)n1 | -1% | i | -1% | i | 0% | i
Cc1ccc2nc(-c3ccc(NC(=O)CSc4ccccc4)cc3)[nH]c2c1 | ? | i | -1% | i | 13µM* | i
CNC(=O)[C@@H]1C[C@@H](NCc2cccc(Oc3ccccc3)c2)CN1C(C)C | / | i | / | / | / | /
CC(C)Oc1ccccc1C1CC(=O)Nc2cc3c(cc21)OCCO3 (configuration not stated) | 1µM* | ? | -10% | ? | 0.71µM* | ?
Cc1ccnc(NC(c2ccsc2)c2ccc3ccc(C)nc3c2O)c1 (configuration not stated) | ? | i | 14% | i | 15µM* | i
COc1cccc(NC(=O)Nc2cc(-c3cn4cccnc4n3)ccc2OC)c1 | / | ? | 44% | i | / | i
O=C(NC(c1ccc(Cl)cc1)c1cnccn1)C1CCN(Cc2ccc(Oc3ccccc3)cc2)CC1 (configuration not stated) | ? | ? | ? | ? | 16µM* | ?
O=C(c1cccc(S(=O)(=O)N2CCCC2)c1)N1CCN(c2ccccc2F)CC1 | 0% | i | -8% | i | -6% | 6.5µM*
CCCn1c(NC(=O)c2ccccc2)nc2ccccc21 | -23% | i | 7% | ? | -30% | 15µM*
C=CC[n+]1c(-c2ccccc2)csc1NC(C)(C)C | 1% | i | -11% | i | -4% | i
O=C(Nc1ccc2ccccc2c1)Nc1nnc(-c2ccc(F)cc2)s1 | / | / | / | ? | / | i
COc1ccc(C(=O)NC2CCCCC2)cc1S(=O)(=O)N1CCCC1 | 2% | i | 5% | ? | 0% | i
O=C(O)CCSc1nc2ccccc2s1 | 1% | i | 10µM* | i | -2% | i
O=C(CCS(=O)(=O)Cc1ccccc1)Nc1ncc([N+](=O)[O-])s1 | -8% | i | 26% | i | 18µM* | i
CN(CCO)C(=O)c1cn(C2CCCN(Cc3ccc4ccccc4c3)C2)nn1 (configuration not stated) | / | i | / | / | / | /
O=C(c1cc(-c2ccc(Cl)c(Cl)c2)on1)N1CCCCC1 | 20% | i | 75% | i | 10% | 15µM*
O=C1C2C3CCC(C3)C2C(=O)N1c1ccc(OS(=O)(=O)c2ccccc2)cc1 (configuration not stated) | -3% | i | 22% | ? | -26% | 9.2µM*
CCN(CC)C(=O)C1=C(C)N(CCC2=CCCCC2)C(=O)C(CC(=O)NCCCN(C)C)C1 (configuration not stated) | 3% | i | 4% | i | 0% | i
COc1ccc2c(c1)OC(C)CN(CCNC(=O)C1CCOC1)C2 (configuration not stated) | / | i | / | / | / | /
CNc1nc(-c2ccc3c(c2)CCN3C(=O)c2cccc(F)c2)cs1 | ? | ? | -6% | 15µM* | ? | i
Cc1c(Cl)cccc1NC(=O)c1ccc2c(c1)CCN2S(=O)(=O)c1ccccc1 | / | i | 3% | i | / | i
CCOC(=O)c1ccc(NC(=O)COc2ccccc2CNC2CCCC2)cc1 | 23µM* | ? | ? | ? | 23µM* | ?
CCN(CC)CCCNC(=O)c1ccc(Cn2c(SCc3ccccc3)nc3cccnc32)cc1 | / | ? | 8% | i | / | i
CCOCCCNC(=O)C1CCN(C(=O)c2cc3sccc3n2C)CC1 | / | i | -3% | i | / | i
SMILES | HT1080NT lethal | S2 tox | ATXN2 expr inh | KB-3-1 tox | HT1080 IDH1KD tx | KB-V1 cytotox
C[C@@H](c1ccccc1)N1C[C@@H](COCc2ccccc2)Oc2cc(N3CC[C@H](N(C)C)C3)ccc2S1(=O)=O | 2% | i | -2% | ? | 12% | i
COc1ccc(-c2cn3nc(N4CCCC(C(=O)Nc5cc(C)cc(C)c5)C4)sc3n2)cc1 (configuration not stated) | / | / | / | i | / | i
N#Cc1c(NC(=O)C2CC(c3ccccc3Cl)=NO2)sc2c1CCC2 (configuration not stated) | -2% | i | 19% | i | 0% | 26µM*
CCN1CCN(Cc2ccc(NC(=O)c3cc(NC(=O)c4cnnc5ccccc45)cc(OC)c3)cc2C(F)(F)F)CC1 | ? | ? | ? | ? | ? | i
Cc1cc(NCCCN2CCOCC2)n2nc(C)c(-c3ccccc3)c2n1 | -24% | i | 8% | ? | -22% | ?
COc1cc2c(cc1NC(=O)COc1ccc(Br)c(C)c1)oc1ccccc12 | / | i | 7% | i | / | i
Cn1nccc1C(=O)NC1CCCc2c1cnn2-c1ccc(C(C)(C)C)cc1 (configuration not stated) | 1.3µM* | ? | -33% | ? | 1.3µM* | ?
CCOC(=O)c1ccc(S(=O)(=O)N2CCN(c3nc(-c4cccs4)nc4ccccc34)CC2)cc1 | / | / | / | i | / | i
CCN(CC)c1ccc(/C=N/NC(=O)c2ccco2)cc1 | ? | ? | 0% | 3.7µM* | 2.6µM* | i
CCCOc1ccccc1NC(=O)/C=C/C(N)=O | ? | / | -32% | i | 10µM* | i
COc1cc(-c2nnc(CSc3nnc(Nc4ccc(C(C)C)cc4)s3)o2)cc(OC)c1OC | ? | ? | -59% | i | 16µM* | 21µM*
COc1ccc(CNc2nc3c(c(=O)n(Cc4ccc(Cl)cc4)c(=O)n3C)n2C)cc1 | ? | ? | -35% | ? | -30% | 16µM*
CCC(=O)N1c2ccccc2CC1C(=O)NCc1ccccc1C (configuration not stated) | / | i | 1% | i | / | i
Cc1nc(-c2ccccn2)sc1C(=O)Nc1ccc(Cl)c(Cl)c1 | -8% | i | 40% | i | 1% | 18µM*

Bioassay records deposited in PubChem BioAssay by National Center for Advancing Translational Sciences (NCATS).
